PubChem BioAssay (Tox21)
Inconclusive results are not listed. Calls of active or inactive are those of the source. The call rests on the fitted dose curve; in most records, active means well fitted curve in the direction sought with a large enough effect in the repeat runs; inconclusive means weak or mixed curves; inactive means no such curve, though single readings can be large; an effect the other way counts as inactive or inconclusive.

Columns and labels:
[1] = A CellTox Green Cytotoxicity Assay to monitor cytotoxicity in HEK293 cells - 40 hour (AID 1224871); further: nearly all actives have a fitted effect of over 45% in size
Outline: (§1)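 HEK293 cells, 600/well, were preincubated 5 hours and then exposed to compounds at 37 C for up to 40 hours. A cell-impermeant cyanine dye staining dead-cell DNA was read by fluorescence at 0, 8, 16, 24, 32 and 40 h time points.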

[2] = qHTS RealTime-Glo MT Cell Viability Assay in HepG2 cells - 8 hour (AID 1224873); further: nearly all actives have a fitted effect of over 55% in size
Outline: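 HepG2 cells mixed with RealTime-Glo MT reagents (NanoLuc plus cell-permeant prosubstrate) were seeded at 600 cells/well, incubated 5 h at 37 C/5% CO2, then pinned with compounds in DMSO; nonlytic luminescence tracked viability during 40 h treatment.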

[3] = qHTS RealTime-Glo MT Cell Viability Assay in HEK293 cells - 40 hour (AID 1224874); settings: RealTime-Glo luminescence; max response: active compounds read low; further: nearly all actives have a fitted effect of over 50% in size; further: potency means the concentration at half of the fitted maximal effect
Outline: (§2)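 600 cells/well were plated with the nonlytic NanoLuc/prosubstrate reagent, pre-incubated 5 h, then given 23 nL of compound in DMSO. Incubation at 37 C for 40 h, with luminescence from viable-cell-reduced substrate read repeatedly from 0 h.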

[4] = A CellTox Green Cytotoxicity Assay to monitor cytotoxicity in HEK293 cells - 24 hour (AID 1224875); further: series mostly up to about 77 µM; nearly all actives have a fitted effect of over 45% in size
Outline: as §1

[5] = A CellTox Green Cytotoxicity Assay to monitor cytotoxicity in HepG2 cells - 16 hour (AID 1224876); further: nearly all actives have a fitted effect of over 45% in size
Outline: (§3)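 HepG2 cells, 600/well, preincubated 5 h with CellTox Green dye, then exposed to Tox21 compounds in DMSO at 37 C for up to 40 h. Dead-cell DNA fluorescence read at the indicated time point.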

[6] = qHTS RealTime-Glo MT Cell Viability Assay in HepG2 cells - 32 hour (AID 1224877); further: nearly all actives have a fitted effect of over 55% in size
Outline: (§4)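 Compound treatment began 5 h after plating HepG2 cells (600/well) with NanoLuc luciferase and prosubstrate. Plates stayed at 37 C for 40 h; luminescence was captured at six time points, 0 h through 40 h.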

[7] = A CellTox Green Cytotoxicity Assay to monitor cytotoxicity in HepG2 cells - 24 hour (AID 1224878); further: nearly all actives have a fitted effect of over 45% in size
Outline: as §3

[8] = A CellTox Green Cytotoxicity Assay to monitor cytotoxicity in HepG2 cells - 40 hour (AID 1224879); further: nearly all actives have a fitted effect of over 40% in size
Outline: as §3

[9] = qHTS RealTime-Glo MT Cell Viability Assay in HEK293 cells - 0 hour (AID 1224880)
Outline: as §2

[10] = A CellTox Green Cytotoxicity Assay to monitor cytotoxicity in HepG2 cells - 0 hour (AID 1224882); further: nearly all actives have a fitted effect of over 35% in size
Outline: as §3

[11] = A CellTox Green Cytotoxicity Assay to monitor cytotoxicity in HepG2 cells - 32 hour (AID 1224883); further: nearly all actives have a fitted effect of over 50% in size
Outline: as §3

[12] = A CellTox Green Cytotoxicity Assay to monitor cytotoxicity in HEK293 cells - 8 hour (AID 1224884); further: nearly all actives have a fitted effect of over 35% in size
Outline: as §1

[13] = qHTS RealTime-Glo MT Cell Viability Assay in HepG2 cells - 16 hour (AID 1224885); further: nearly all actives have a fitted effect of over 50% in size
Outline: as §4

[14] = qHTS RealTime-Glo MT Cell Viability Assay in HEK293 cells - 24 hour (AID 1224886); further: top concentration of the series differs between compounds; nearly all actives have a fitted effect of over 50% in size
Outline: (§5)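 Quantitative high-throughput screen of the Tox21 10K library in HEK293: cells and RealTime-Glo reagents plated together, compound added at 5 h, luminescence monitored through 40 h at 37 C.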

[15] = qHTS RealTime-Glo MT Cell Viability Assay in HEK293 cells - 8 hour (AID 1224887)
Outline: as §2

[16] = A CellTox Green Cytotoxicity Assay to monitor cytotoxicity in HEK293 cells - 16 hour (AID 1224888); further: nearly all actives have a fitted effect of over 35% in size
Outline: as §1

[17] = qHTS RealTime-Glo MT Cell Viability Assay in HepG2 cells - 0 hour (AID 1224889); further: nearly all actives have a fitted effect of over 50% in size
Outline: as §4

[18] = A CellTox Green Cytotoxicity Assay to monitor cytotoxicity in HepG2 cells - 8 hour (AID 1224890); further: nearly all actives have a fitted effect of over 45% in size
Outline: as §3

[19] = A CellTox Green Cytotoxicity Assay to monitor cytotoxicity in HEK293 cells - 32 hour (AID 1224881); further: nearly all actives have a fitted effect of over 40% in size
Outline: as §1

[20] = qHTS RealTime-Glo MT Cell Viability Assay in HEK293 cells - 16 hour (AID 1224872)
Outline: as §5
On the % scale 0 is the no-effect control and ±100 the full control effect.

N#CCBr
inactive: Potency [1] | Potency [2] | max response [3] 6.36% | Potency [4] | Potency [5] | Potency [6] | Potency [7] | Potency [8] | outcome [9] | outcome [10] | Potency [11] | Potency [12] | Potency [13] | Potency [14] | Potency [15] | Potency [16] | Potency [17] | Potency [18]

O=C1OC(c2ccc(O)c(S(=O)(=O)O)c2)(c2ccc(O)c(S(=O)(=O)O)c2)c2c(Br)c(Br)c(Br)c(Br)c21
inactive: Potency [1] | Potency [2] | max response [3] 11.8% | Potency [4] | Potency [5] | Potency [6] | Potency [7] | Potency [8] | outcome [9] | outcome [10] | Potency [11] | Potency [12] | Potency [13] | Potency [14] | Potency [15] | Potency [16] | Potency [17] | Potency [18]

CNC(=O)Oc1cccc(C(C)C)c1
inactive: Potency [1] | Potency [2] | max response [3] -3.66% | Potency [4] | Potency [5] | Potency [6] | Potency [7] | Potency [8] | outcome [9] | Potency [19] | outcome [10] | Potency [11] | Potency [12] | Potency [14] | Potency [15] | Potency [16] | Potency [17] | Potency [18]

CC(C)(C)OC(=O)c1ncn2c1[C@@H]1CCCN1C(=O)c1c(Br)cccc1-2
inactive: Potency [1] | Potency [2] | max response [3] -21.6% | Potency [4] | Potency [5] | Potency [6] | Potency [7] | Potency [8] | outcome [9] | Potency [19] | outcome [10] | Potency [11] | Potency [12] | Potency [13] | Potency [14] | Potency [15] | Potency [16] | Potency [17] | Potency [18]

COCC(=O)N(c1c(C)cccc1C)N1CCOC1=O
inactive: Potency [1] | Potency [2] | max response [3] 0.893% | Potency [4] | Potency [5] | Potency [6] | Potency [7] | Potency [8] | outcome [9] | Potency [19] | outcome [10] | Potency [11] | Potency [12] | Potency [13] | Potency [14] | Potency [15] | Potency [16] | Potency [17] | Potency [18]

Cc1ncc2n1-c1ccc(Cl)cc1C(c1ccccc1F)=NC2
inactive: Potency [1] | Potency [2] | Potency [4] | Potency [5] | Potency [6] | Potency [7] | Potency [8] | outcome [9] | outcome [10] | Potency [11] | Potency [13] | Potency [15] | Potency [16] | Potency [17] | Potency [18]
active: Potency [3] 19 µM

C#C[C@]1(O)C=C[C@H]2[C@@H]3CCC4=CC(=O)CC[C@@H]4[C@H]3CC[C@@]21CC
inactive: Potency [1] | Potency [2] | Potency [5] | Potency [6] | Potency [7] | Potency [8] | Potency [19] | outcome [10] | Potency [11] | Potency [12] | Potency [13] | Potency [15] | Potency [16] | Potency [17] | Potency [18]

CCSC(=O)N(CC)C1CCCCC1
inactive: Potency [20] | Potency [2] | max response [3] -0.642% | Potency [4] | Potency [5] | Potency [6] | Potency [7] | Potency [8] | outcome [9] | outcome [10] | Potency [11] | Potency [12] | Potency [13] | Potency [14] | Potency [15] | Potency [16] | Potency [17] | Potency [18]

c1coc(-c2nc3ccccc3[nH]2)c1
inactive: Potency [1] | Potency [2] | Potency [5] | Potency [6] | Potency [7] | Potency [8] | outcome [9] | Potency [19] | outcome [10] | Potency [11] | Potency [12] | Potency [13] | Potency [16] | Potency [17] | Potency [18]

CC(C1CC1)C(O)(Cn1cncn1)c1ccc(Cl)cc1 (stereo not drawn)
inactive: Potency [1] | Potency [2] | Potency [4] | Potency [5] | Potency [6] | Potency [7] | Potency [8] | outcome [9] | Potency [19] | outcome [10] | Potency [11] | Potency [12] | Potency [13] | Potency [15] | Potency [16] | Potency [17] | Potency [18]
